From PubChem BioAssay
hcDAF-12 act = activators of H. contortus DAF-12 nuclear receptor; AID 652067; HEK293 hcDAF-12 lit1-tk-luc reporter, luminescence; 0% DMSO, 100% Δ7-dafachronic acid; 1.4% of 370,000 active; activation, % at 6.8 µM;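 active = activation above the mean of all tested compounds plus 3 SD, cut at about 5.5% in these data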;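 note: 100% = response to 3 µM Δ7-dafachronic acid high control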
DAX1 inh-1 = inhibitors of DAX1 repression of SF-1 activated StAR promoter; HEK293T StAR-luciferase reporter, SF-1/DAX-1 repression relief; inhibition, % at 6.8 µM; 1.1% of 370,000 active;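 active = inhibition above the mean over all tested compounds plus 3 SD, cut at about 3.6% in these data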;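 note: 0% = DAX-1 cells with DMSO and 100% = cells lacking DAX-1 with DMSO; higher inhibition means more luminescence from relief of DAX-1 repression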
DAX1 inh-2 = inhibitors of human orphan nuclear receptor DAX1 (NR0B1). P51843. inhibition, % at 6.75 µM. 0.99% of 340,000 active. HEK293 Gal4-DAX1 luciferase reporter, luminescence;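 active = inhibition above the mean over all tested compounds plus 3 SD, cut at about 4.2% in these data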;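 note: 0% = DAX1-transfected cells with DMSO and 100% = empty-vector control cells with DMSO; inhibition shows as a rise in luminescence from relieved DAX1 repression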
Target sequence (P51843 207-470 limits assumed): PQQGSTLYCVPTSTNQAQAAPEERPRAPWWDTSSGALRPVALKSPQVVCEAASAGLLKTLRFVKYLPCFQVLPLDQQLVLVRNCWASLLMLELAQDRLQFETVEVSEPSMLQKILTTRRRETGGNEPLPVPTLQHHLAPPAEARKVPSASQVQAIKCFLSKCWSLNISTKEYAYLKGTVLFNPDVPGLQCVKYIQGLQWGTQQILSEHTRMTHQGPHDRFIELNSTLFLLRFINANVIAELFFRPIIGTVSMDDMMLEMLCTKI
hgDAF-12 ag = activates the H. glycines DAF-12 receptor ligand-binding domain; HEK293 GAL4-hgDAF12 UAS-luciferase reporter, agonist luminescence; normalized to butyrate control; activation, % at 6.8 µM; 1.8% of 370,000 active; AID 687014;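 active = activation above a cutoff set at the mean of all screened compounds plus 3 SD, cut at about 10% in these data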;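 note: 0% = DMSO wells and 100% = sodium butyrate wells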
SMARCA2 act = activators of SMARCA2 function. MG213 cells, MMTV-luciferase reporter, dexamethasone, overnight. 1% of 370,000 active. activation, % at 9.1 µM; in the data active = activation above about 7.8%;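 note: 0% = vehicle wells and 100% = reference activator wells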
ssDAF-12 act = activators of S. stercoralis DAF-12 nuclear receptor. HEK293 ssDAF-12/GRIP1 lit1-tk-luc reporter, luminescence; % of 3 µM dafachronic acid response. activation, % at 6.8 µM. 1% of 370,000 active. AID 652126;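 active = activation above the mean over all tested compounds plus 3 SD, cut at about 0.9% in these data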;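 note: 0% = DMSO-only wells and 100% = 3 µM delta7-dafachronic acid wells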
Starred values were filed as active, the others as inactive; nt = no result given. Compounds with a hit are over-represented: about 4.8% of the library has one in this group of screens.

SMILES	hcDAF-12 act	DAX1 inh-1	DAX1 inh-2	hgDAF-12 ag	SMARCA2 act	ssDAF-12 act
COc1ccc(NC(=O)NCCC2=CCCCC2)cc1	1.6	1.6	1.2	12.5*	4.7	-0.7
CC(NC(=O)COC(=O)C1(C)CC1(Cl)Cl)c1ccccc1 (configuration not stated)	-0.6	3.6*	1.7	-0.5	-2.3	-0.8
CC(C)N(CCO)C(=O)CCc1nnc(CCCc2ccccc2)o1	1.1	0.3	3.2	2.5	2.5	-0.6
COc1ccc(-c2cc(C(=O)N3CCCCCC3)no2)cc1OC	0.8	0.4	1.0	10.5*	1.1	-0.5
COc1ccc(S[C@]2(C(=O)N(C)C)CC(=O)N(C(=O)/C=C/c3ccccc3)[C@@H]2c2ccc(OC)cc2)cc1	-1.9	-2.8	nt	-1.1	-2.9	-1.3
COc1ccc(-c2c(NC(=O)c3ccco3)n(-c3ccccc3)nc(C)c2=O)cc1	0.7	0.9	4.8*	-1.3	-2.2	-1.5
Nc1ccc(Cc2ccc([N+](=O)[O-])cc2)cc1	2.4	-1.0	5.2*	0.4	0.6	-1.1
CC(C)=CCCC1(C)C=Cc2c(c(C)cc3c2[nH]c2cc(O)ccc23)O1 (configuration not stated)	-0.2	0.5	4.9*	-0.6	0.8	0.6
O=c1cc(CCl)[nH]c2nc3ccccc3n12	-1.2	0.1	-0.8	-1.6	-0.5	0.2
CCSc1ccccc1C(=O)Nc1cccnc1	-1.1	0.7	4.7*	2.9	-1.8	-0.7
Cc1ccc(S(=O)(=O)N(C)C)cc1NC(=O)COC(=O)COc1ccc2c(C)cc(=O)oc2c1	-1.4	-0.8	-0.4	2.3	-0.8	-0.9
Cc1cc(NC(=O)c2ccc(Cl)cc2)no1	1.4	2.6	1.5	10.6*	5.4	-0.5
O=S(=O)(Cc1nc2ccccc2s1)c1ccccc1	3.8	3.3	1.3	10.7*	5.4	-0.3
O=C(Nc1cccc(-c2ccc(N3CCOCC3)nn2)c1)c1ccc(Cl)cc1	-0.2	2.6	0.2	4.4	2.1	-1.1
Cc1cc2nc(-c3ccc(Cl)cc3)c(CC3CCCCC3)n2c(C)c1Br	6.1*	3.5	nt	3.8	1.1	1.4*
COc1cccc(-c2ncc3ccccc3c2CO)c1	-1.6	0.2	-0.5	1.0	1.7	-1.8
Cn1c(C(=O)NCCCN2CCOCC2)cc2c(=O)n(C)c3ccccc3c21	-0.8	1.4	2.5	-2.0	-1.1	-1.1
COC(=O)c1ccc(NC(=O)CSC2=NC(=O)C(c3ccccc3)C(=O)N2)cc1 (configuration not stated)	0.9	-0.1	-0.5	1.3	-3.3	-1.1
Cc1ccc(S(=O)(=O)c2nc(-c3ccccc3)oc2NCCCN2CCOCC2)cc1	-1.1	-0.5	0.7	11.4*	-1.6	-0.8
COCCn1c(SCC(=O)NCc2ccco2)nnc1-c1c[nH]c2ccccc12	1.2	-0.7	0.3	-0.3	0.3	-1.2
O=S(=O)(NC1=NCCCCC1)c1cc(F)ccc1F	-0.8	-0.1	4.5*	1.4	-3.8	-1.2
COc1cccc(-c2noc(C3CCCN(C(=O)CC(C)(C)C)C3)n2)c1 (configuration not stated)	2.5	0.8	0.7	8.9	0.7	-1.6
CC(C)Oc1ccc(CCC(=O)N/N=C/c2ccncc2)cc1	0.5	0.0	nt	-0.5	-0.9	-1.2
CCOC(=O)N1CCN(C(=O)C[C@H]2C[C@@]3(C(=O)OC)C(=C[C@H](C(C)C)O[C@@H]3C3CC3)N(CCC3=CCCCC3)C2=O)CC1	-3.6	-0.2	nt	-2.6	-4.8	-1.2
CCNc1nc(Cl)nc(NC2CCCCC2)n1	0.3	0.0	-0.8	3.0	4.2	-1.1
SMILES	hcDAF-12 act	DAX1 inh-1	DAX1 inh-2	hgDAF-12 ag	SMARCA2 act	ssDAF-12 act
C=C(C)CSc1nc2nc(C)c(Br)cc2[nH]1	-0.2	1.5	6.0*	4.9	4.9	-1.7
CCCC(=O)Nc1cnc(NC(=O)c2cccc(F)c2)cc1C	4.1	2.7	-0.6	12.6*	2.8	0.7
Cc1cc(OCC(=O)OCC(=O)NC2CCCCCC2)ccc1Cl	0.1	0.8	-0.1	-0.8	-2.1	-1.2
O=C(N1CCOCC1)N1CCN(c2ccccn2)CC1	-1.1	0.5	-0.7	-0.6	-0.8	-0.8
O=C(O)c1ccccc1NC(=O)C(Cc1ccccc1)N1C(=O)c2ccccc2C1=O (configuration not stated)	1.7	0.0	-0.2	0.5	-1.5	-1.5
CCOc1[nH]n(-c2ccccc2)c(=O)c1C=Nc1ccc(OC)cc1	-1.5	-1.0	-2.3	0.3	0.0	-1.7
CC(Sc1nnc(-c2ccc(OC(F)F)cc2)n1N)C(=O)NCC1CCCO1 (configuration not stated)	-0.1	4.4*	0.2	1.4	-2.0	-0.7
CCCNC(=O)Nc1nc2ccccc2s1	3.4	3.0	4.4*	12.4*	2.2	-0.2
Cc1ccc(NC(=O)c2ccc3nc[nH]c3c2)c(O)c1	6.2*	2.9	1.6	11.2*	2.1	0.5
CC(=O)c1cccc(NC(=S)NC(=O)c2ccccc2)c1	0.3	1.0	0.9	12.2*	-0.5	-0.7
COc1cc(NC(=O)c2ccccc2)c(C)cc1NC(=O)CC(CC(=O)O)c1ccccc1 (configuration not stated)	3.4	-0.5	-1.2	2.0	-1.8	0.3
CCCCn1cnc2sc(-c3ccccc3)cc2c1=O	1.9	1.8	2.7	10.5*	7.8*	0.0
CC(C)CC(=O)Nc1cccc(-c2nc3ncccc3o2)c1	0.4	0.1	0.0	-0.7	-1.0	-0.9
O=Nc1c(O)[nH]c2c(F)cccc12	4.9	-0.2	-0.4	1.3	-1.9	0.1
COc1ccc(CNc2cc(C)nc3ccc(OC)cc23)cc1	-3.6	0.3	-0.9	-1.2	2.5	-1.5
C=CCn1c(/N=C/c2ccc3c(c2)OCO3)nc2ccccc21	-0.1	0.0	-0.4	0.3	0.7	1.2*
COc1ccc(N(C)S(=O)(=O)c2cccc(C(=O)OCC(=O)c3c(N)n(C)c(=O)n(C)c3=O)c2)cc1	-1.1	-1.0	-3.6	0.0	-3.6	2.5*
O=C(CCCc1nc(-c2ccccc2)no1)NC1CCCCC1	-2.8	-0.6	-0.9	-0.5	-3.7	1.1*
